Experimental data as given in paper PMC4552634, “A New Set of Chemical Starting Points with Plasmodium falciparum Transmission-Blocking Potential for Antimalarial Drug Discovery” (PLoS ONE, 2015).
Out of some 13,000 compounds screened, about 3,200 (25%) showed an effect of 50% or more. Some of the results follow.

system: P. falciparum stage V gametocytes; set-up: BacTiter-Glo ATP luminescence viability of purified stage V gametocytes in 384-well plates, per cent inhibition versus DMSO; conditions: 48 h, 5 µM; inhibitor

Row | Compound | % Inhibition
1 | COc1ccc2nccc(NCC3(O)CCN(CCc4ccc5c(c4)OCCO5)CC3)c2n1 [TCMDC-141461] | 34.43%
2 | COc1ccc(C(=O)C2CC2CN(C)CC(O)c2cc(C)c(OC)cc2C)cc1 (stereo not shown) [TCMDC-136800] | 56.77%
3 | COc1ccc2ncc(F)c(CCN3CC4CCCC4(CNCc4ccc5c(n4)NC(=O)CS5)C3)c2n1 (stereo not shown) [TCMDC-136065] | 28.02%
4 | COc1ccc2nccc([C@@H](O)CNCCCN(C)CCOc3cc(F)cc(F)c3)c2c1 [TCMDC-141051] | 75.1%
5 | CC(C)(C)c1cc(NC2CC2)nc(-c2ccccn2)n1 [TCMDC-125826] | 69.03%
6 | CC(C)(C)CCN1CCC(NC(=O)c2ccc(-c3cccc(C(F)(F)F)c3)s2)CC1 [TCMDC-134322] | -68.21%
7 | CC(C)(C)c1ccc2nc(-c3ccc(C(=O)NC4CCN(Cc5ccccc5)CC4)s3)[nH]c2c1 [TCMDC-140514] | 58.98%
8 | Cc1ccc(-c2nc(NC(=O)Nc3ccc(C(F)(F)F)cc3)sc2C)cc1Cl [TCMDC-125584] | 10.27%
9 | COc1ccc(Nc2nc(NCc3ccc(-n4ccnc4)cc3)cc(-c3ccc(OC)cc3)n2)cc1 [TCMDC-134025] | -3.76%
10 | COc1cc2c(C3CCN(CC4CCN(C(=O)/C=C/c5ccc(Cl)c(Cl)c5)CC4)CC3)c[nH]c2cn1 [TCMDC-140246] | -34.41%
11 | COc1cc(Nc2ncc3c(C)nc(-c4cc5ccccc5[nH]4)n3n2)cc(OC)c1OC [TCMDC-138905] | 5.084%
12 | Cc1cc2ccc(/C=C/C(=O)NC3CCC(CCN4CCc5ccc(C#N)cc5CC4)CC3)cc2[nH]1 (stereo not drawn) [TCMDC-139668] | -29.35%
13 | CCOc1ccccc1CNc1nccc(NCc2ccc(Cl)cc2Cl)n1 [TCMDC-135115] | 39.1%
14 | O=C(Cc1cnc[nH]1)Nc1cccc(-c2ccc(-c3nc4ccccc4[nH]3)cc2)c1 [TCMDC-136947] | 6.174%
15 | Cn1cncc1C(=O)Nc1ccc(-c2cccc(-c3nc4ccc(C(F)(F)F)cc4[nH]3)c2)cc1 [TCMDC-137062] | -23.24%
16 | CC(C)COc1ccc(Cl)cc1Cc1ccc(-c2nc3c(F)c(F)ccc3[nH]2)o1 [TCMDC-136562] | 72.75%
17 | CN1CCN(c2ccnc3ccc(NC(=O)Nc4ccccc4Br)cc23)CC1 [TCMDC-139342] | 15.44%
18 | OCC1CCN(Cc2ccc(-c3cccc(-c4nc5ccccc5[nH]4)c3)cc2)CC1 [TCMDC-132552] | 86.93%
19 | COc1ccc2nccc(N3CCC(NCCNS(=O)(=O)c4ccc5c(c4)NC(=O)CS5)C3)c2n1 (stereo not shown) [TCMDC-134527] | -17.46%
20 | Fc1ccc2nc(-c3ccc(-c4ccc(CNCCN5CCNCC5)cc4)cc3)[nH]c2c1 [TCMDC-132866] | 95.81%
21 | CCOC(=O)COc1cccc(CNc2ccc3nc(N)nc(N)c3c2)c1 [TCMDC-137822] | 100.9%
22 | COc1ccc2nccc(N3CCN(CCNCc4ccc5c(n4)NC(=O)CO5)CC3)c2n1 [TCMDC-141968] | 1.504%
23 | O=C(Nc1cc(Cl)c(Cl)cc1NC(=O)c1cccc(-c2ccccc2)c1O)c1cccc(-c2ccccc2)c1O [TCMDC-139548] | 45.99%

Row | Compound | % Inhibition
24 | COc1ccc(-c2ccc(NC(=O)c3ccc(Cl)cc3)cc2)cc1CN1CCC(O)CC1 [TCMDC-133337] | 0.3946%
25 | COc1csc2cc(Br)ccc12 [TCMDC-139000] | 9.347%
26 | COc1cc(Cc2cnc(N)nc2N)cc(OCCCN2C(=O)c3ccccc3C2=O)c1OC [TCMDC-137365] | 18.85%
27 | COc1ccc2c(c1)Sc1ccccc1C(N1CCN(CCO)CC1)C2 (stereo not shown) [TCMDC-139028] | -3.41%
28 | O=C(N[C@H](Cc1ccc(Cl)cc1)C(=O)N1CCN(c2ccnc3cc(Cl)ccc23)CC1)[C@H]1Cc2ccccc2CN1 [TCMDC-141498] | 2.012%
29 | CCn1c(-c2nonc2N)nc2c(Cl)ncc(O[C@H](CCN)c3ccccc3F)c21 [TCMDC-133566] | -5.634%
30 | CCCCC(N)COc1cccc2c(-c3ccncc3)c(-c3cccc(NC(=O)Nc4ccccc4)c3)nn12 (stereo not shown) [TCMDC-135537] | 58.08%
31 | COc1cc(NCCCCCNc2cc(Cl)nc3ccccc23)nc2ccccc12 [TCMDC-139303] | -22.5%
32 | CS(=O)(=O)c1ccc2c(c1)CCN(CCC1CCC(NC(=O)c3cc4cccc(Br)c4[nH]3)CC1)CC2 (stereo not shown) [TCMDC-141425] | -26.4%
33 | c1cc2nc(CCCc3nc4ccc(C5=N[C@H]6CCCC[C@H]6N5)cc4[nH]3)[nH]c2cc1C1=N[C@@H]2CCCC[C@@H]2N1 [TCMDC-137234] | -8.612%
34 | Cc1cccc2[nH]c(-c3ccc(-c4cccc(CNCc5ccccc5)c4)cc3)nc12 [TCMDC-132707] | -22.49%
35 | CCc1sc(-c2cc(Cl)ccc2OC)nc1C(=O)NCCN1CCCCC1 [TCMDC-133716] | 70.94%
36 | COc1ccc(-c2ccc(NC(=O)c3ccc(Cl)cc3)cc2)cc1CN(C)CCN(C)C [TCMDC-132511] | 46.96%
37 | CSc1sc(NC(=O)Nc2cccc(C(F)(F)F)c2)cc1C#N [TCMDC-123772] | -46.48%
38 | Cc1cc(NCCCCCCNc2cc(C)nc3c(C)cccc23)c2cccc(C)c2n1 [TCMDC-125702] | 114%
39 | CCOC(=O)C1=C(C)NC2=C(C(=O)CC(C)(C)C2)C1c1ccc(Cl)cc1 (stereo not shown) [TCMDC-123497] | 10%
40 | CC1CN(Cc2cccc(F)c2)CCN1c1ccc(NC(=O)c2ccc(F)cc2)cc1 (stereo not drawn) [TCMDC-135017] | -0.6551%
41 | O=C(/C=C/c1ccc(Cl)c(Cl)c1)NCCCCN1CCCN(C(=O)Nc2cc(Cl)cc(Cl)c2)CC1 [TCMDC-135929] | -18.98%
42 | COc1ccc2c(NN=Cc3ccccn3)ccnc2c1 [TCMDC-142028] | -6.659%
43 | CCNc1cc(C)nc(Nc2ccc(NS(=O)(=O)c3cc(OC)ccc3OC)cc2)n1 [TCMDC-124953] | -19.07%
44 | COc1ccc2c(c1)CC(C)(C)NC2CCCCCCCCC1NC(C)(C)Cc2cc(OC)ccc21 (stereo not drawn) [TCMDC-137935] | 92.87%
45 | CO/C(=C\C=C\c1cc2cc(Cl)c(Cl)cc2[nH]1)C(=O)NCCCCN1CCN(c2ccccc2OC)CC1 [TCMDC-139178] | -64.2%
46 | COc1cc(Nc2nccc(N3CCC(NC(=O)C4COc5ccccc5O4)C3)n2)cc(OC)c1OC (stereo not shown) [TCMDC-133625] | -0.8923%
